The text below walks through data of PubChem BioAssay (NCI).

Structures are written as SMILES. Compounds without any hit were thinned out: in the full panel of roughly 83,000, 20% have a hit.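 Method: cells in 96-well plates; compound added at one concentration; 48 h incubation; percent growth measured; values under 10 scored active.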 Active and inactive are the calls of the source.

The test system of the assay is CCRF-CEM leukemia. Kind of assay: NCI-60 one-dose screen, 48 h (100 = growth as untreated, 0 = no growth, -100 = all killed). The settings on record: 10 µM unless noted. As for the experimental part: Growth inhibition of the CCRF-CEM human tumor cell line is measured as a screen for anti-cancer activity. Cells are grown in 96 well plates and exposed to the test compound for 48 hours. Compounds are tested at a single concentration, which is 10^-5 M for most compounds. The reported endpoint is percent growth (GI% or GIPRCNT), where numbers from 0 - 100% represent growth inhibition, and numbers from -100% - 0 represent cell death. For example, a value of 40 represents 60% growth inhibition. A value of 0 means no net growth occurred over the course of the experiment. A value of -40 indicates 40% of cells at the beginning of the experiment died by the end of the experiment. A value of -100 means all cells are dead at the end of the experiment.
NCI-60 Human Tumor Cell Lines Screen was performed using the standard one-dose NCI protocol, which is described in more detail at https://dtp.cancer.gov/discovery_development/nci-60/default.htm.
Compounds with GIPRCNT values below 10 were considered active. Activity score was based on GIPRCNT using the following formula: […]
Score is 0 for GIPRCNT values of 100 or above, 50 for GIPRCNT values of 0, and 100 for GIPRCNT values of -100.
On to `CC1Cc2c(ncnc2-n2cnc3ccccc32)N(C)c2ccccc21` (stereo not given), for which the growth was 13% (inactive). The result for `O=C(CCCSc1nc(-c2ccccc2)cc(-c2ccccc2)n1)NO` reads 3.58% (active). In the case of `CC(C)(C)OC(=O)N1C=C/C(=C\Cn2cc(-c3ccccc3)nn2)CC1`, the growth was 2.78% (active). As for `C[n+]1c2ccccc2nc2c(N)cc(N)cc21`, the figure is 58.8% (inactive); as for `COc1ccc(OC)c([N+](=O)[O-])c1C(=O)CNC(C)=O`, 110% (inactive). Turning to `O=C1CC(c2ccccc2)Cc2nc3ccc(Cl)cc3cc21` (stereo not given), the growth was 10.4% (inactive). The result for `CC1(C)S[C@@H]2[C@H](NC(=O)[C@H](C(=O)O)c3cccs3)C(=O)N2[C@H]1C(=O)O` reads 105% (inactive); that for `Clc1ccc(/C=N/Nc2nc3ccccc3s2)c(Cl)c1`, 80.5% (inactive); that for `COc1cc(C(=O)/C=C/c2c(-c3ccc(F)cc3)nc3sccn23)cc(OC)c1OC`, -41.9% (active). As for `COc1ccc(NCc2cn(-c3ccc(C(=O)O)cc3)nc2-c2ccc(C(=O)O)cc2)cc1C(F)(F)F`, the figure is -50.4% (active); as for `C=C(C)[C@@H]1CC[C@]2(COC(=O)c3ccccc3C(=O)O)CC[C@]3(C)[C@H](CC[C@@H]4[C@@]5(C)CC[C@H](OC(=O)c6ccccc6C(=O)O)C(C)(C)[C@@H]5CC[C@]43C)[C@@H]12`, 46.4% [100 µM] (inactive). With `CCOC(=O)COc1c(C)cc(SSc2cc(C)c(OCC(=O)OCC)c(C)c2)cc1C`, the growth was 82.5% (inactive). With `CC[C@]1(O)CC2CN(CCc3c([nH]c4ccccc34)[C@@](C(=O)OC)(c3cc4c(cc3OC)N(C=O)[C@H]3[C@@](O)(C(=O)OC)[C@H](OC(C)=O)[C@]5(CC)C=CCN6CC[C@]43[C@@H]65)C2)C1` (stereo not given in full), the growth was 2.51% (active). For `COC(=O)c1c(C)[nH]c(/C=C2\N=C(c3ccc[nH]3)C=C2OC)c1C`, the growth was 15.2% (inactive). Take `N#C/C(C(=O)c1ccccc1)=C1/C(=O)Nc2ccc(Br)cc21`: the growth was 110% (inactive).

On to `O=C1/C(=C\c2cccn2Cc2ccccc2)c2ccccc2N1c1c(Cl)cccc1Cl`, for which the growth is 92.9% (inactive). The result for `O=C(CSc1nc2ccc([N+](=O)[O-])cc2[nH]1)Nc1cccc(Cl)c1` reads 16.4% (inactive); that for `Cc1ccc(-c2cn(C/C=C3\C=CN(S(=O)(=O)c4ccccc4)CC3)nn2)cc1`, 3.1% (active); that for `Nc1ccc(NC(=O)c2ccccc2)c2c1C(=O)c1ccccc1C2=O`, 91.1% (inactive). As for `CCN(CC)CCCCCCNc1cccc2cc(Br)cnc12`, the figure is 57% (inactive); as for `Cc1ccc(-c2cc(O)c(-c3ccc(C)cc3C)cc2O)c(C)c1`, 39.5% (inactive); as for `CCOC(=O)c1cc(C#N)n2ncc3ccccc3c12`, 106% (inactive).

In the case of `CO[C@H]1CC[C@@]2(C)C(=CC[C@H]3[C@@H]4C[C@H](O)C[C@@]4(C)CC[C@@H]32)C1`, the growth was 19.3% (inactive). Turning to `CC(C)OC(=O)Nc1cc(F)c(F)cc1F`, the growth was 103% (inactive).

`COc1cc(C)cc2oc3oc(=N)c(C(=O)c4ccccc4)cc3c(=O)c12`: the growth is 118% (inactive). The result for `O=C(Nc1ccc(Nc2ccncc2)cc1)c1ccc([N+](=O)[O-])cc1` reads 1.05% (active); that for `CC(C)OC(=O)Nc1cc(F)ccc1F`, 103% (inactive); that for `O=C(OCc1ccc2c(Cl)cc(Cl)c(O)c2n1)N1CCNCC1`, 26.1% (inactive). As for `N#CCCc1c[nH]c2ccccc12`, the figure is 81.6% (inactive); as for `O=S(=O)(NCCCNc1nccc(-c2c(-c3cccc(F)c3)nc3occn23)n1)c1cccc2ccccc12`, 25.9% (inactive); as for `CNC(=O)c1cc(Oc2ccc3nc(NC(=O)c4ccc5ncccc5c4)sc3c2)ccn1`, 91% (inactive). Consider `Cc1ccc(S(=O)(=O)Oc2ccc(Br)cc2Br)cc1`, for which the growth is 47.7% (inactive). As for `CCN=C1C=CC(=C(c2ccc(N(CC)CC)cc2)c2ccc(N(CC)CC)cc2)c2ccccc21`, the figure is 1.05% (active); as for `CC(C)C1=NOC(=O)C1=Cc1cn(-c2ccccc2)nc1-c1ccccc1`, 8.48% (active). As for `COc1ccc(C=C2c3ccccc3-c3ccccc32)cc1`, the figure is 57.7% (inactive); as for `CCOc1ccccc1/C=N\Nc1ccc(S(=O)(=O)c2ccc(N/N=C/c3ccccc3OCC)cc2)cc1`, 94.7% (inactive); as for `COc1ccc(OC)c(NC=O)c1`, 127% (inactive).

Consider `O=C(NCCO)c1cccnc1`, for which the growth was 81.4% (inactive).

Turning to `CCn1cc(-c2[nH]c(=S)ncc2-c2ccc(Cl)cc2)c(-c2ccc(Br)cc2)n1`, the growth was 97.8% (inactive).

Consider `COc1cc2c(c(OC)c1OC)-c1cc(I)c(O)cc1[C@@H](NC(C)=O)CC2`, for which the growth was 30% (inactive).
